In PubChem BioAssay AID1619 (SRMLSC, 2009) one finds inhibition data, which are given here for 99 molecules.

Usually inhibition stands for the change of the read-out against control, counted positive when it falls.

Hit rate of the full screen: of about 220,000 compounds, about 830 (0.38%) were called active. A selection follows. Entries with a potency or affinity are not part of this list. Values without a mark were called inactive.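 How the source made its calls: active means compound inhibiting the enzyme by more than half at any dose during confirmatory dose-response retesting; inconclusive means strong single-dose inhibitors picked by rank but not retested; inactive means the rest.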

Chain of Leucine aminopeptidase (Plasmodium falciparum (isolate 3D7)) (Q8IL11 whole entry, looked up): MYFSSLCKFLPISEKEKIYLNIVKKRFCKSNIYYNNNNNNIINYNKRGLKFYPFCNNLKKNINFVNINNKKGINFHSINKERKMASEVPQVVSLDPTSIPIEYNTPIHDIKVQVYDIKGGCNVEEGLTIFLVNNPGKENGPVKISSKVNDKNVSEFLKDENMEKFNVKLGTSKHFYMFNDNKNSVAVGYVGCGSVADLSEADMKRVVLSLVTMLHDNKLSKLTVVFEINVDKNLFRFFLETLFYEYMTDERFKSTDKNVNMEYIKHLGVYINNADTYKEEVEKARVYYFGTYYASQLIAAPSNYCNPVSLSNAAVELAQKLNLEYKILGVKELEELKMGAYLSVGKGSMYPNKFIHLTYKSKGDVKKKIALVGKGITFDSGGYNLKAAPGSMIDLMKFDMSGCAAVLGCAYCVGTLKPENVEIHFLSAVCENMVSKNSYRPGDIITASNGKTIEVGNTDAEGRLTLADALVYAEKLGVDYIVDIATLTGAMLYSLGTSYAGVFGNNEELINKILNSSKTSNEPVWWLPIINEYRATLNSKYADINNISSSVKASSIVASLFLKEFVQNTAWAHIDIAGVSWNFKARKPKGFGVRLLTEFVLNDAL

This assay concerns the target Leucine aminopeptidase (Plasmodium falciparum (isolate 3D7)) (UniProt Q8IL11). The experiment in a line: P. falciparum M17LAP inhibitors, primary screen, biochemical, fluorogenic H-Leu-NHMec substrate, 1536-well (AID 1619).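 Further: plate controls were full reaction with DMSO carrier for no effect and no enzyme background for full effect.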 Conditions: recombinant M17LAP, H-Leu-NHMec fluorogenic kinetic assay; at 30 µM; stronger effect = higher value.
Take `CC1=CCC2C(=O)N(c3ccc(Br)cc3C)C(=O)C2C1` (centres undefined): the inhibition was -2.62%.
On to `COc1cc(C(=O)O)cc(NC(=O)c2cccs2)c1OC`, for which the inhibition is 27%.
In the case of `CC(NS(=O)(=O)c1ccccc1)C(c1cccs1)N1CCOCC1` (centres undefined) it was 3.6%; in that of `CCOc1ncccc1C(=O)OCC(=O)NCc1ccc2c(c1)OCO2`, -8.27%.
In the case of `O=C(COC(=O)c1cccc(S(=O)(=O)N2CCOCC2)c1)Nc1ncc(C(F)(F)F)cc1Cl` it was 4.29%; in that of `C/C(CC(=O)Nc1cc(C)ccn1)=N\NC(=O)C(=O)Nc1cccc(C)c1`, 17.6%.
For the molecule `C/C(CC(=O)Nc1cc(C)ccn1)=N\NC(=O)c1cccc(C)c1`, the inhibition was 36.6%.
With `c1ccc(CSc2ncnc3c2cnn3-c2ccccc2)cc1`, the inhibition was 6.75%.
As for `CC(=O)CSc1ncnc2c1cnn2-c1ccccc1`, the inhibition is -3.85%.
In the case of `O=C(O)c1cccc(-n2cccc2/C=C2\NC(=O)N(Cc3ccc(F)cc3)C2=O)c1` it was 14.1%.
Next, `O=C1N/C(=C/c2cccn2-c2ccccc2)C(=O)N1Cc1ccccc1F`: 2.46%.
In the case of `COc1ccc(C(=O)OCC(=O)Nc2nc3c(F)c(F)c(F)cc3s2)cc1OC` it was -4.12%.
Take `CCOc1ccccc1OCC(=O)Nc1nnc(COC)s1`: the inhibition is -14%.
In the case of `COc1ccc(-c2cn(-c3cccc(C)c3)c(=O)[nH]2)cc1OC` it was 12.5%.
Next, `COc1ccc(-c2c[nH]c(=O)[nH]c2=O)cc1OC`: 7.18%; `COc1ccc(-c2cc(=O)[nH]c(=O)[nH]2)cc1`: 6.04%; `COc1cccc(-c2cc(=O)[nH][nH]2)c1`: -0.06%.
In the case of `Cn1nc(-c2ccc(NCCO)c([N+](=O)[O-])c2)c2ccccc2c1=O`, the inhibition was -6.44%.
Regarding `Cc1nn(-c2ccccn2)c(N)c1N=O`, the inhibition is 13.8%.
In the case of `O=C(CN1C2=NCCCN2c2ccccc21)c1cccs1` it was -10.1%; in that of `CCN1C(=O)/C(=C/c2cccs2)SC1=Nc1ccc(OC)cc1`, -1.72%.
Next, `CC(C)c1ccc(OCC(=O)Nc2cccc(C(=O)Nc3ccccc3C(=O)O)c2)cc1`: 5.28%; `COc1ccc(OCC(=O)Nc2cccc(C(=O)Nc3ccccc3C(=O)O)c2)cc1`: 37%; `CC(Sc1nc2ccccc2[nH]1)C(=O)O` (centres undefined): 4.99%.
Next, `Cc1cc2nc(SC(C)C(=O)O)[nH]c2cc1C` (centres undefined): 19.5%.
As for `COc1ccc(-n2nc(N)c3c(=O)oc(N(C)C)nc32)cc1`, the inhibition is 3.39%.
In the case of `COC(=O)c1cccc(CN2C(=O)SC(Nc3ccccc3)C2=O)c1` (centres undefined) it was 2.34%; in that of `O=C(O)CN1C(=O)SC(Nc2ccccc2)C1=O` (centres undefined), 15.1%.
In the case of `Cc1ccc(NC2SC(=O)N(Cc3cccc(C(=O)O)c3)C2=O)c(C)c1` (centres undefined) it was -1%.
`COC(=O)c1cccc(CN2C(=O)SC(Nc3ccc(C)cc3)C2=O)c1` (centres undefined): the inhibition was 2.69%.
Next, `NC(=O)CN(c1ccccc1)C1SC(=O)N(Cc2ccccc2)C1=O` (centres undefined): -3.19%.
Turning to `Cc1ccc(N(CC(N)=O)C2SC(=O)N(Cc3ccccc3)C2=O)cc1` (centres undefined), the inhibition was 8.98%.
Next, `O=C1Nc2ccccc2S/C1=C/c1cccs1`: 4.97%; `CCCCCCOc1cccc(N)c1`: -6.2%.
In the case of `COc1ccc(S(=O)(=O)N(CC(=O)N/N=C/c2cccs2)c2cc(C)cc(C)c2)cc1OC` it was -9.62%; in that of `Cc1ccc(O)c(CNn2cnnc2)c1`, -3.08%; in that of `C/C(=N\O)c1oc2ccc3c(C)cc(=O)oc3c2c1C`, 2.81%.
Next, `COc1nc(N(CC(N)=O)S(=O)(=O)c2ccccc2)nc(C)c1Cl`: -8.61%; `Cc1ccc(-n2nnnc2CN2CCCCC2)cc1`: -0.54%; `COC(=O)c1scc(C)c1N/N=C(\C)c1cc(F)c(Cl)cc1F`: -1.99%.
For the molecule `Cn1ncc(Cl)c1C(=O)N/N=C/c1cc2c(cc1[N+](=O)[O-])OCO2`, the inhibition was 10.6%.
Next, `CCCc1ncc(C(O)c2ccc(OC)cc2)n1C` (centres undefined): -6.37%.
Next, `Cc1ccc(Oc2ccc(NC(=O)CSc3n[nH]c(N)n3)cc2)cc1`: -7.16%.
Next, `Cc1ccc(NC(=O)CN(C)C(=O)CSc2nc3ccccc3o2)cc1`: 3.63%; `Cc1ccc(NC(=O)CN(C)C(=O)CSc2nc(C)cs2)cc1`: -4.97%; `Cc1ccc(CNC(=O)CSc2n[nH]c(N)n2)cc1`: 16.9%.
As for `CCn1ncc(/C=N\NC(=O)c2ccc3c(c2)c(C)c(C)n3Cc2ccccc2)c1C`, the inhibition is 8%.
In the case of `Cc1c(C(=O)N2CCN(Cc3ccc4c(c3)OCO4)CC2)cccc1[N+](=O)[O-]` it was 11.8%; in that of `COc1ccc(Nc2nc(C(=O)N3CCc4cc(OC)c(OC)cc4C3)cs2)cc1`, -3.32%.
In the case of `COc1ccc(NC(=O)COC(=O)c2ccco2)c([N+](=O)[O-])c1` it was -7.81%.
Next, `CN(Cc1cnccn1)C(=O)CC1C(=O)NCCN1Cc1c(F)cccc1Cl` (centres undefined): 4.09%.
Take `CCCCc1ccc(NC(=O)N[C@@H](C)C(=O)O)cc1`: the inhibition was -2.39%.
Next, `CCCCCOc1ccc(C(=O)NC(C(=O)O)C(C)C)cc1` (centres undefined): 46.7%; `CCc1ccc(C(=O)NC(C(=O)O)C(C)C)cc1` (centres undefined): 56.2%.
Next, `CCCCc1ccc(NC(=O)C(C)CC)cc1` (centres undefined): 4.63%.
In the case of `CCc1ccc(NC(=O)N[C@H](C(=O)O)C(C)CC)cc1` (some centres undefined) it was -1.8%; in that of `CCCCc1ccc(NC(=O)N[C@@H](CC(C)C)C(=O)O)cc1`, -4.28%.
Consider `CC(C)(C)NC(=O)CN(Cc1ccc(F)cc1)C(=O)Cn1nnc(-c2ccc(F)cc2)n1`, for which the inhibition was 2.63%.
For the molecule `Cc1cccc(OCCCOc2cccc3cccnc23)c1C`, the inhibition is -0.78%.
Next, `C[C@@H](C(=O)N1CCN(C(=O)OC(C)(C)C)CC1)n1cc(CCC(=O)O)nn1`: 3.71%.
For `Cc1ccc(SCCn2nc(C(=O)O)c3ccccc3c2=O)cc1`, the inhibition was 11.2%.
As to `Cc1cccc(NS(=O)(=O)c2ccc3c(c2)NC(=O)CC(=O)N3)c1`, the inhibition is 0.82%.
Next, `Cc1ccccc1C(=O)Nc1sc2c(c1C(=O)O)CCC2`: 25.7%.
As to `CCOc1ccccc1NC(=O)c1c(NC(=O)CCC(=O)O)sc2c1CCCCC2`, the inhibition is 3.19%.
As for `COc1ccc(NC(=O)c2c(NC(=O)CCC(=O)O)sc3c2CCCCC3)cc1`, the inhibition was 46%.
Next, `CCOC(=O)c1ccc(NC(=O)c2c(NC(=O)CCC(=O)O)sc3c2CCCCC3)cc1`: 4.02%; `O=C(Nc1sc2c(c1C(=O)O)CCCCC2)c1ccccc1`: 54.2%.
With `COc1ccccc1NC(=O)c1c(NC(=O)CCC(=O)O)sc2c1CCCCC2`, the inhibition is 12%.
In the case of `O=C(NCCC(c1ccccc1)c1ccccc1)c1cnccn1` it was -1.23%.
In the case of `COc1ccc(C)cc1NC(=O)C(OC(=O)CNC(=O)c1ccc(Br)cc1)c1ccccc1` (centres undefined) it was -14.5%; in that of `CN(C)S(=O)(=O)c1ccc(NC(=O)Cn2ccsc2=N)cc1`, 0.8%.
`c1ccc(-c2nc(NCC3CCCO3)c3oc4ccccc4c3n2)cc1` (centres undefined): the inhibition is -4.77%.
Next, `Cc1noc(C)c1COc1ccc(C(=O)OCC(=O)Nc2ccc3c(c2)OCO3)cc1`: 4.59%.
As for `COc1ccc2[nH]c(C)c(CCNC(=S)Nc3ccc(F)cc3)c2c1`, the inhibition is -5.1%.
On to `O=C(Cn1cc2c(n1)CCCC2)N1CCc2ccccc21`, for which the inhibition is 3.11%.
As to `COc1ccccc1N1CC(C)C(=O)NC1=S` (centres undefined), the inhibition was 8%.
In the case of `Cc1ccccc1C(=O)NNC(=S)NC(=O)c1ccc(Cl)cc1Cl` it was 90.7%; in that of `Cc1ccccc1C(=O)NCC(=O)NNC(=S)NC(=O)c1ccccc1C`, 63.2%; in that of `Cc1ccccc1C(=O)NNC(=S)NC(=O)c1cccnc1`, 80.7%.
In the case of `Cc1onc(-c2ccccc2)c1C(=O)NNC(=S)NC(=O)c1ccc(Br)cc1`, the inhibition was 44.1%.
In the case of `Cc1ccccc1C(=O)NC(=S)NCC(=O)c1ccccc1` it was 0.75%; in that of `Cc1onc(-c2ccccc2)c1C(=O)NC(=S)NNC(=O)c1ccc(O)cc1`, 14.3%.
In the case of `Cc1ccc(NC(=O)CN(c2ccccc2)S(=O)(=O)N(C)C)cc1` it was -5.3%; in that of `CCOC(=O)c1cnc2c(C(F)(F)F)cccc2c1N1CCOCC1`, 6.02%; in that of `C/C(CC(=O)N(C(C)C)C(C)C)=N\NC(=O)COc1ccc(Cl)cc1Cl`, 7.13%.
As for `Cc1ccc(C(=O)Nc2ccc3cn[nH]c3c2)cc1S(=O)(=O)N1CCCCC1`, the inhibition was 4.67%.
In the case of `CCOC(=O)NC(=O)CSc1nnnn1-c1ccccc1` it was 0.74%; in that of `OCC(O)C1OC(Nc2ccc(Cl)cc2)C(O)C1O` (centres undefined), 2.43%; in that of `Cc1nn(S(=O)(=O)c2cccc([N+](=O)[O-])c2)c(C)c1Br`, 10.8%.
In the case of `Cc1ccc(NC(=O)COC(=O)Cn2c(C)csc2=O)cc1C` it was 4.89%; in that of `Nc1nn(-c2ccccc2)c(N)c1N=Nc1ccccc1`, -19.2%.
Next, `Nc1nn(-c2ccccc2)c(N)c1N=Nc1cccc(F)c1`: -3.61%.
On to `COc1ccc(N=Nc2c(N)n[nH]c2N)cc1`, for which the inhibition was 9.88%.
In the case of `Nc1n[nH]c(N)c1N=Nc1ccc(Cl)cc1Cl` it was 47.6%.
Next, `Nc1n[nH]c(C2CC2)c1N=Nc1ccc(Cl)cc1`: 18.4%; `COC(=O)c1ccccc1N=Nc1c(N)n[nH]c1N`: 12.4%.
Turning to `Nc1n[nH]c(N)c1N=Nc1ccc2c(c1)OCO2`, the inhibition was -3.08%.
Next, `Cc1[nH]nc(N)c1N=Nc1ccc(Br)cc1`: -1.99%; `Cc1ccc(S(=O)(=O)N2CCOCC2)cc1NC(=O)CN1CCN(c2ccc(O)cc2)CC1`: -10.2%.
